Sampled rows, rich in hits. Any-hit rate of the full collection: about 1.1%.
NCOA2 inhibitor: human SRC2 (NCOA2) inhibition. 370,000 tested, 0.17% active. Q15596. HEK293 GAL4-SRC2 luciferase reporter, luminescence. inhibition, % at 9 µM. AID 651957;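 active means inhibition above the mean inhibition of all tested compounds plus 3 SD, set per campaign, cut at about 52% in these data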
SRC1 inh: inhibits human SRC1 coactivator; Q15788; HEK293 GAL4-SRC1 luciferase reporter, luminescence; inhibition, % at 3.6 µM; 360,000 tested, 0.12% active; AID 588354;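 active means inhibition above the campaign mean plus 3 SD, with each screening campaign given its own cutoff, cut at about 60% in these data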
NR5A2 inv ag: suppresses constitutive activity of human LRH-1. O00482. HEK293T StAR-luciferase reporter, LRH-1 transfected, 24 h. inhibition, % at 3.6 µM. 360,000 tested, 0.13% active;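 active means inhibition above the mean inhibition of all tested compounds plus 3 SD, cut at about 73% in these data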
COUP-TFII inh: inhibitors of human COUP-TFII (NR2F2) | inhibition, % at 8.6 µM | 370,000 tested, 0.7% active | P24468 | HEK293T NGFI-A luciferase reporter, luminescence;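 active means inhibition above a per-plate cutoff, mean inhibition of test wells between control levels plus 3 SD, cut at about 38% in these data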;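 further: cells cotransfected with COUP-TFII expression vector driving the NGFI-A reporter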
SRC3 inh: inhibitors of human steroid receptor coactivator 3 (SRC3); inhibition, % at 3.6 µM; HEK293 GAL4-SRC3 luciferase reporter, luminescence; Q9Y6Q9; 360,000 tested, 0.17% active; AID 588352;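 active means inhibition above a per-campaign cutoff, the mean of all compounds plus 3 SD, cut at about 60% in these data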;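 further: higher means less SRC3-driven luciferase light from the GAL4 reporter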
GalR3 antagonist: antagonists of human GalR3; O60755; HEK293 GalR3-CNG cAMP membrane potential fluorescence; galR3 body fused to GalR1 C-terminus; inhibition, % at 3 µM; 360,000 tested, 0.44% active;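 active means inhibition above the screen-wide average plus 3 SD, cut at about 13% in these data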;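 further: forskolin and galanin both at EC90 stimulate the cells; cAMP rise reported by CNG channel membrane potential dye signal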
VP16 Luc counter: counter-screen for COUP-TFII antagonists: inhibitors of VP16. shares compounds with COUP-TFII inh. HEK293 Gal4-VP16 luciferase reporter, luminescence. inhibition, % at 8.5 µM. 2,500 tested, 25% active; in the data active means inhibition above about 13%
NR2F2 inh conf: COUP-TFII (NR2F2) inhibition, confirmation assay; shares compounds with COUP-TFII inh; HEK293 NGFI-A luciferase reporter, luminescence; inhibition, % at 8.5 µM; 2,500 tested, 45% active;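 active means mean inhibition over three repeats above a set limit taken from the earlier primary screen, cut at about 38% in these data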
Each line names hits and unclear results; the compound was inactive in the other large screens (follow-up assays come after a bar, where shown); ! = repeats disagree.

Cc1nc2ccccc2n1Cc1ccccc1	none
CC(=O)Nc1ccc(Nc2cc(C)nc3c(-c4ccccc4)cnn23)cc1	COUP-TFII inh 42.1 | VP16 Luc counter inactive | NR2F2 inh conf 42.5
CC1=CC(=O)C(C2CCCCC2)=C/C1=N\OS(=O)(=O)c1ccccc1	COUP-TFII inh 48.2 (no result: NCOA2 inhibitor, SRC1 inh, NR5A2 inv ag, SRC3 inh, GalR3 antagonist) | VP16 Luc counter inactive | NR2F2 inh conf inactive
c1csc(CCNc2ncnc3sc4c(c23)CCC4)c1	COUP-TFII inh 67.1 | VP16 Luc counter inactive | NR2F2 inh conf 46.0
Cc1ccc(NC(=O)/C=C/c2ccco2)cc1S(=O)(=O)N1CCCCCC1	COUP-TFII inh 50.3 | VP16 Luc counter inactive | NR2F2 inh conf inactive
O=C(NCCNCc1cccc(Cl)c1)c1ccco1	none
CC(CNC(=O)c1cc(COc2ccc3ncccc3c2)on1)c1ccccc1 (stereo unspecified)	COUP-TFII inh 46 | VP16 Luc counter inactive | NR2F2 inh conf inactive
COc1ccc(-n2c(COc3ccccc3)nnc2SCC(=O)Nc2ccccc2-c2ccccc2)cc1	none (no result: SRC1 inh, NR5A2 inv ag, SRC3 inh, GalR3 antagonist)
CC(C)CN1C(=O)[C@@]2(CC(=O)N(C)C2c2ccccc2)c2cc(-n3cc(CCCC#N)nn3)ccc21 (stereo partly specified)	none (no result: SRC1 inh, NR5A2 inv ag, SRC3 inh, GalR3 antagonist)
C=C(C)Cn1c(N2CCN(c3ccc(OC)cc3)CC2)nc2c1c(=O)n(C)c(=O)n2C	COUP-TFII inh 41 | VP16 Luc counter inactive | NR2F2 inh conf inactive
S=C(NCc1ccccc1)Nc1cccc2cnccc12	COUP-TFII inh 57.3 | VP16 Luc counter inactive | NR2F2 inh conf inactive
Cc1cc(/C=C2/C(=O)NN(c3ccccc3)C2=O)c(C)n1-c1cccc(O)c1	COUP-TFII inh 40.6 | VP16 Luc counter inactive | NR2F2 inh conf 39.2
c1ccc(-c2nnc(-c3ccccn3)nn2)nc1	none
COC(=O)[C@]12C[C@H](CC(=O)NCCCN3CCCC3=O)C(=O)N(Cc3ccc4c(c3)OCO4)C1=C[C@H](COCc1ccccc1)O[C@@H]2C	none (no result: SRC1 inh, NR5A2 inv ag, SRC3 inh)
Cc1ccc(S(=O)(=O)N2CCCCC2)cc1NCC(=O)Nc1ccc(Br)cc1F	COUP-TFII inh 54.6 | VP16 Luc counter inactive | NR2F2 inh conf inactive
c1ccc(-c2nnc(-c3ccccn3)c(-c3ccccn3)n2)nc1	none
C[n+]1c2n(c3ccccc31)N=C(c1ccccc1)CS2	COUP-TFII inh 39.6 | VP16 Luc counter inactive | NR2F2 inh conf 46.6!
CC(=O)Nc1ccc(-c2ccnc3c2CC(C)(C(=O)NCc2ccco2)O3)cc1 (stereo unspecified)	none
COc1ccccc1NC(=O)C(C)OC(=O)c1cc2ccccc2[nH]1 (stereo unspecified)	COUP-TFII inh 38 | VP16 Luc counter inactive | NR2F2 inh conf 42
O=C(C1CCN(c2ncnc3c2sc2cccc(F)c23)CC1)N1CCOCC1	none
CC(=O)N1c2ccc(S(=O)(=O)N3CCC(C(=O)N4CCN(c5ccc(Cl)cc5)CC4)CC3)cc2CC1C (stereo unspecified)	COUP-TFII inh 43.6 | VP16 Luc counter inactive | NR2F2 inh conf inactive
CCOC(=O)/C(C#N)=C/c1cn(CCC(=O)O)nc1-c1ccccc1	none
Cc1ccc(OCC(=O)NC(=S)Nc2ccccn2)c(Br)c1	COUP-TFII inh 50.1 | VP16 Luc counter inactive | NR2F2 inh conf inactive
COc1cccc(N2CCN(c3c4c(nc5ncnn35)CCC4)CC2)c1	COUP-TFII inh 55 | VP16 Luc counter inactive | NR2F2 inh conf inactive
Cc1ccc(C(=O)Sc2cccccc2=O)cc1	NCOA2 inhibitor 94, COUP-TFII inh 49, SRC3 inh 75 | VP16 Luc counter 89 | NR2F2 inh conf 92
COC(=O)C[C@H]1CC[C@@H]2[C@@H](COc3ccc(NC(=O)Nc4ccccc4OC)cc3C(=O)N2C)O1	none (no result: SRC1 inh, NR5A2 inv ag, SRC3 inh, GalR3 antagonist)
COc1ccc(C(=O)OCCN2CCN(C3CN(Cc4cn(Cc5cccc(C)c5)nn4)S(=O)(=O)C3)CC2)cc1OC (stereo unspecified)	COUP-TFII inh 46.6 (no result: SRC1 inh, NR5A2 inv ag, SRC3 inh, GalR3 antagonist) | VP16 Luc counter inactive | NR2F2 inh conf inactive
CC(C)CCN(C)C1CCN(C(=O)Nc2ccc3c(c2)OCO3)CC1	none (no result: SRC1 inh, NR5A2 inv ag, SRC3 inh, GalR3 antagonist)
CN(C)c1ccc(-c2ccnc3c2CC(C)(C(=O)NCc2ccco2)O3)cc1 (stereo unspecified)	COUP-TFII inh 49 | VP16 Luc counter inactive | NR2F2 inh conf inactive
COC(=O)C1CN(Cc2ccc(C)cc2)CCS(=O)(=O)N1Cc1cn(Cc2ccccc2)nn1 (stereo unspecified)	none (no result: SRC1 inh, NR5A2 inv ag, SRC3 inh, GalR3 antagonist)
Cc1cc(C)n(Cc2ccc(NC(=O)c3ccc(COc4ccccc4Br)cc3)cc2)n1	COUP-TFII inh 63 | VP16 Luc counter inactive | NR2F2 inh conf inactive
C=CCN=C1NC(c2ccc(C(F)(F)F)cc2)C(C(=O)OC)=C(C)N1C (stereo unspecified)	none (no result: SRC1 inh, NR5A2 inv ag, SRC3 inh)
CN(C(=O)C(C)(C)C)c1ccc(OCC(=O)N2CCc3ccccc3C2)cc1	COUP-TFII inh 47.6 | VP16 Luc counter inactive | NR2F2 inh conf 47.9
CCCCCn1c(=O)[nH]c2cc(C(=O)NC3CCN(Cc4ccccc4)CC3)ccc2c1=O	none
Nc1ccc(-c2cc3ccccc3c(=O)o2)cc1	NCOA2 inhibitor 73.5, COUP-TFII inh 73.3 | VP16 Luc counter 42.0 | NR2F2 inh conf inactive
CN(C)c1ccc(/C=N\NC(=O)c2cccc(S(=O)(=O)N(C)C)c2)cc1	none (no result: SRC1 inh, NR5A2 inv ag, SRC3 inh, GalR3 antagonist)
C=CCN(C)CC#Cc1ccccc1C	none (no result: SRC1 inh, NR5A2 inv ag, SRC3 inh, GalR3 antagonist)
COc1ccc(CNCC#CC2=CCCCC2)c(OC)c1	none (no result: SRC1 inh, NR5A2 inv ag, SRC3 inh, GalR3 antagonist)
Cc1nc2ccccc2n1Cc1ccccc1Br	COUP-TFII inh 41 | VP16 Luc counter inactive | NR2F2 inh conf inactive
COc1cc(SC)ccc1C(=O)Nc1ncc(C)s1	NCOA2 inhibitor 53.0, COUP-TFII inh 48.4 | VP16 Luc counter inactive | NR2F2 inh conf inactive
Cc1ccc(OCC(=O)c2cc(C)n(Cc3cccs3)c2C)c([N+](=O)[O-])n1	NCOA2 inhibitor 66, COUP-TFII inh 61 | VP16 Luc counter inactive | NR2F2 inh conf inactive
COC(=O)CNC(=O)COC(=O)/C=C/c1cccs1	none
CC(=O)OCCN1c2ccccc2Sc2cnccc21	COUP-TFII inh 37 | VP16 Luc counter inactive | NR2F2 inh conf inactive
